Results on 40 compounds are retold here after PubChem BioAssay (NCATS).

A number with no mark means an inactive call. The rule behind the calls is not given here.
Potency is the fitted concentration of half-maximal effect.

For this test, the system named is HIV-1 nucleocapsid protein NCp7 (binding to TG oligonucleotide). The experiment in a line: HIV Nucleocapsid (AID 346).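 Note: potency is for inhibitors that block NC binding and lower polarization.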 The settings on record: HIV-1 NC / fluorescein-TGTGTGTG probe, fluorescence polarization. The gist of the method: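 HIV-1 NC (100 nM) binding to fluorescein-labelled ssDNA TG4xF (10 nM) in Hepes pH 7.5, 250mM NaCl, 1uM ZnCl2, TCEP and 2-mercaptoethanol; compounds pin-transferred, 1 hr room temperature, fluorescence polarization read on CCD imager.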
Background: Polarisation of emitted light reports the rotation of a fluorescent probe.
For `COc1ccc(-c2nc3cnc(Nc4cccc(OC)c4)nc3n(C3CC3)c2=O)cc1`, the Potency was 15.7 µM.
The value for `COc1cccc(Nc2ncc3nc(C)c(=O)n(CCc4ccccc4)c3n2)c1` was over 20 µM.
Turning to `COCCn1c(=O)c(-c2ccc(Cl)cc2)nc2cnc(Nc3ccccc3)nc21`, the Potency is over 20 µM.
As for `COc1ncc2nc(-c3cc(F)cc(F)c3)c(=O)n(C[C@H]3CCCO3)c2n1`, the figure is over 20 µM; as for `COc1ccccc1CNc1cc(-c2ccc(C(=O)N(C)C)cc2)ncn1`, over 20 µM.
The value for `COCC(=O)N1CCC2(CC1)CN(c1ccc(-c3ccccc3)cc1)C2` was over 20 µM; that for `CCNc1ncc2nc(-c3cccs3)c(=O)n(Cc3cccc(OC)c3)c2n1` was over 4 µM; that for `CNc1ccnc(-c2ccccc2C(F)(F)F)n1` was over 20 µM.
As for `COCC(=O)N1CCC2(CCCN(c3ccccc3)C2)CC1`, the figure is over 20 µM; as for `O=C(c1cc(C(F)(F)F)cc(C(F)(F)F)c1)N1CCC2(CCCN(Cc3ccccc3)C2)CC1`, over 20 µM.
Take `Cc1cnc(CNc2ncncc2-c2c(C)noc2C)cn1`: the Potency was over 20 µM.
The value for `COc1ccccc1CN1CC2(CCN(S(=O)(=O)c3ccccc3)CC2)C1` was over 20 µM.
The value for `Cn1cccc1C(=O)N1CCC2(CCN(Cc3ccccc3)CC2)CC1` was over 20 µM.
As for `CC(=O)N1CCC2(CCN(Cc3ccc(C#N)cc3)CC2)CC1`, the Potency was over 20 µM.
The value for `Cc1cnc(CNc2ncncc2-c2cccc(NS(C)(=O)=O)c2)cn1` was over 20 µM.
As for `COCC(=O)N1CCC2(CCN(Cc3cc(C(F)(F)F)cc(C(F)(F)F)c3)CC2)CC1`, the figure is over 20 µM; as for `N#Cc1cccc(NC(=O)N2CC3(CCN(C(=O)c4cc(C(F)(F)F)cc(C(F)(F)F)c4)CC3)C2)c1`, over 20 µM.
The value for `O=C(c1ccco1)N1CCC2(CCCN(C(c3ccccc3)c3ccccc3)C2)CC1` was over 20 µM; that for `Cc1noc(C)c1-c1cncnc1NCc1ccccc1` was over 20 µM.
As for `COc1ccc(CNc2ncnc3ccc(-c4ccc(C(=O)N(C)C)cc4)cc23)c(OC)c1`, the Potency was over 20 µM.
Regarding `O=C(c1csnn1)N1CCC2(CC1)CN(c1cccc(-c3ccccc3)c1)C2`, the Potency was over 20 µM.
The value for `N#CCCn1c(=O)c(-c2cccs2)nc2cnc(N3CCNCC3)nc21` was 16.4 µM; that for `COc1cccc(-c2cncnc2-n2ccnc2)c1` was over 20 µM; that for `O=C(c1csnn1)N1CCC2(CC1)CN(c1ccncc1)C2` was over 20 µM.
As for `COCCNc1nc(-c2cccc(OC)c2)nc2ccccc12`, the figure is over 20 µM; as for `COc1cccc(-c2nc(N3CCN(C)CC3)c3ccccc3n2)c1`, over 20 µM.
The value for `COc1ccccc1CNc1nc(-c2cccc(NS(C)(=O)=O)c2)nc2ccccc12` was over 20 µM; that for `COc1ccc(Oc2ncc3nc(C)c(=O)n(C[C@H]4CCCO4)c3n2)cc1` was over 20 µM; that for `CC(C)NC(=O)N1CCC2(CC1)CCN(S(C)(=O)=O)CC2` was over 20 µM.
Turning to `O=C(Oc1ccccc1)N1CCC[C@@]2(CCN(c3ccccc3)C2)C1`, the Potency is over 20 µM.
As for `N#Cc1cccc(NC(=O)N2CCCC3(CCN(C(=O)c4ccco4)CC3)C2)c1`, the figure is over 4 µM; as for `COc1cccc(Nc2ncc3ncc(=O)n(C[C@H]4CCCO4)c3n2)c1`, over 20 µM.
The value for `COc1ccc2[nH]cc(CCNc3ncnc4ccc(-c5ccccc5OC)cc34)c2c1` was over 20 µM; that for `COc1ccc(-n2c(=O)c(C)nc3cnc(Oc4ccccc4)nc32)cc1` was over 20 µM; that for `O=C(c1cccc(F)c1)N1CCC[C@@]2(CCN(c3ccncc3)C2)C1` was over 20 µM.
As for `FC(F)(F)c1ccccc1-c1cc(NCc2cccs2)ncn1`, the figure is over 20 µM; as for `N#CCCn1c(=O)c(-c2ccc(Cl)cc2)nc2cnc(N3CCNCC3)nc21`, over 20 µM.
For `O=S(=O)(c1ccccc1)N1CCC2(CCCN(c3ccncc3)C2)CC1`, the Potency was over 20 µM.
As for `COc1ccccc1CN1CCC2(CCNCC2)CC1`, the figure is over 20 µM; as for `N#Cc1cccc(-c2nc(N3CCNCC3)c3ccccc3n2)c1`, over 20 µM.
